This note sets out measurements from the supplement of paper PMC6522484.

Experiment [1] concerns DLD1. The experiment in a line: cell viability (CellTiter-Glo) relative to plate median (fraction of plate median); higher = more viable cells. The following applies: 5 µM; treatment time 24 h; reporter: 7TFP. The method, boiled down:
(§1)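 After seeding in 384-well plates, colorectal cancer cell lines carrying stable lentiviral TCF/Wnt firefly luciferase reporters (7TFP or TCF4/Wnt) were left 24 h. Library compounds were then added at a final 5 µM for 24 h. A Tecan F500 reader measured firefly luciferase or CellTiterGlo luminescence on parallel plates, with each well normalised to the plate median by webcellHTS2 (additive, no log transformation), and two independent replicates averaged.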
(ATP-based viability assays read luminescence as a measure of living cells.)

Another experiment relates to HCT116. Described as above. The following applies: 5 µM; treatment time 24 h; reporter: TCF4/Wnt. An outline of the steps: as §1
Experiment [2] has as its system SW480. Described as above. To be noted: 5 µM; treatment time 24 h; reporter: 7TFP. An outline of the steps: as §1
Experiment [3] deals with DLD1. The experiment can be described thus: TCF/Wnt firefly luciferase reporter signal relative to plate median (fraction of plate median); higher = higher Wnt reporter signal. To be noted: 5 µM; treatment time 24 h; reporter: 7TFP. An outline of the steps:
as §1

Experiment [4] deals with SW480. Described as above. To be noted: 5 µM; treatment time 24 h; reporter: 7TFP. The method, boiled down:
as §1

± gives the standard deviation of the averaged measurements.

In the case of `CCN(CC)Cc1cc(Nc2ccnc3cc(Cl)ccc23)ccc1O`, the cell viability came to 0.908 ± 0.064 in the experiment with DLD1 [1], 0.967 ± 0.016 in the experiment on HCT116 and 0.946 ± 0.051 in the experiment with SW480 [2]. Further, the “TCF/Wnt firefly luciferase reporter signal” value in the experiment on DLD1 [3] is 0.952 ± 0.17; with SW480 [4], 0.921 ± 0.25.
Taken in the same sequence, the figures for `Cc1onc(-c2c(Cl)cccc2Cl)c1C(=O)N[C@@H]1C(=O)N2[C@@H]1SC(C)(C)[C@@H]2C(=O)O` were 0.935 ± 0.027, 1.05 ± 0.073, 0.972 ± 0.036, 1 ± 0.042 and 1.15 ± 0.16.
Taken in the same sequence, the figures for `COc1ccc(C2C(=O)c3ccccc3C2=O)cc1` were 0.997 ± 0.061, 0.984 ± 0.08, 1.01 ± 0.045, 0.933 ± 0.095 and 0.94 ± 0.021.
On the same counts, the results for `COc1cc(C(=O)N2CCOCC2)cc(OC)c1OC` are 1.08 ± 0.11, 1.03 ± 0.079, 1.06 ± 0.028, 1.04 ± 0.24 and 1.08 ± 0.035.
As for `COc1c(-c2coc3cc4c(cc3c2=O)CC(OC(C)=O)C(C)(C)O4)ccc2c1C=CC(C)(C)O2` (stereo not given), the cell viability in the experiment with DLD1 [1] came out at 0.961 ± 0.0085; in the experiment with HCT116 it was 0.887 ± 0.077; in the experiment on SW480 [2], 1.01 ± 0.045. The “TCF/Wnt firefly luciferase reporter signal” value in the experiment on DLD1 [3] was determined as 1.01 ± 0.32; with SW480 [4] it was 1.1 ± 0.16.
On the same counts, the results for `CN1CCN2c3ccccc3Cc3ccccc3C2C1` (stereo not given) are 1.03 ± 0.053, 1.08 ± 0.071, 1.07 ± 0.021, 1.04 ± 0.083 and 1.08 ± 0.071.
On the same counts, the results for `CN(C)CCOC(c1ccc(Cl)cc1)c1ccccn1` (stereo not given) are 1.004 ± 0.0085, 0.977 ± 0.033, 0.916 ± 0.088, 0.888 ± 0.0057 and 0.891 ± 0.12.
On the same counts, the results for `CC(=O)OCC(=O)[C@@]12OC(C)(C)O[C@@H]1C[C@H]1[C@@H]3C[C@H](F)C4=CC(=O)C=C[C@]4(C)[C@@]3(F)[C@@H](O)C[C@@]12C` are 1.01 ± 0.023, 1 ± 0.05, 0.969 ± 0.044, 1.03 ± 0.072 and 1.06 ± 0.093.
On to `COc1cc(/C=C/C(=O)O)cc(OC)c1OC`, for which the figures for the cell viability in the experiment on DLD1 [1], with HCT116 and in the experiment on SW480 [2] were 0.983 ± 0.016, 0.961 ± 0.015 and 0.903 ± 0.056, respectively. Further, the “TCF/Wnt firefly luciferase reporter signal” value in the experiment on DLD1 [3] came to 0.827 ± 0.072; in the experiment on SW480 [4] it was 0.972 ± 0.0028.
On the same counts, the results for `COC(=O)c1c(C)cc(O)cc1O` are 0.999 ± 0.03, 0.837 ± 0.23, 1 ± 0.037, 1.15 ± 0.014 and 0.984 ± 0.11.
Taken in the same sequence, the figures for `CC(C)CCCC(C)C1CCC2C3CCC4CCCCC4(C)C3CCC12C` (stereo not given) were 1, 0.997 ± 0.033, 0.9585 ± 0.00071, 0.94 ± 0.042 and 1.02 ± 0.014.
On the same counts, the results for `O=c1c(O)c(-c2ccc(O)cc2)oc2ccccc12` are 0.975 ± 0.05, 1.16 ± 0.05, 1.01 ± 0.034, 1.05 ± 0.028 and 0.957 ± 0.047.
As to `COC(=O)[C@]1(C)CCC[C@]2(C)c3ccc(C(C)C)cc3C(=O)CC12` (stereo not given in full), the cell viability in the experiment with DLD1 [1] stood at 1.1 ± 0.13; with HCT116, 1.03 ± 0.081; with SW480 [2], 1.05 ± 0.028. Besides, the figures for the “TCF/Wnt firefly luciferase reporter signal” value in the experiment on DLD1 [3] and with SW480 [4] were 1.07 ± 0.25 and 1.07, respectively.
On the same counts, the results for `CC(=O)C[C@@H]1C[C@H](O)c2c(O)cccc2C1=O` [Bhimanone] are 1.06 ± 0.035, 1.03 ± 0.035, 1.05 ± 0.14, 1.11 ± 0.035 and 1.12 ± 0.057.
